Assay outcomes as filed in PubChem.
SMN2 splice up – enhancers of SMN2 splice variant expression | Potency, µM (titrated, usually from 46.1 µM), inactives show at the top dose activity change, positive = activation, actives largely listed as activators | AID 1458 | 210,000 compounds, 2.8% hits | HEK293 SMN2-luciferase splicing reporter, luminescence, 30-36 h; further: % of control where 0% means no effect; nearly all actives have a fitted effect of over 55% in size
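qHTS luciferase splicing reporter: luminescence rises when SMN2 exon 7 is included in transfected HEK293 cells. Compound exposure lasted 30-36 h at 37C, with 4.5 mM final sodium butyrate as control, followed by a ONE-Glo read.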
ELG1 genotoxic – inducers of genotoxicity in HEK293T ELG1-luciferase cells. HEK293T ELG1-luciferase reporter, luminescence, 16 h. Potency, µM (titrated, usually from 46 µM), without a hit: at the highest dose activity change, positive = activation, most hits filed as activators. 330,000 compounds, 1.3% hits. AID 504466; further: % of control where 0% means no effect; nearly all actives have a fitted effect of over 60% in size
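Quantitative HTS format in 1536-well plates. HEK293T ELG1-luciferase reporter cells receive test compound and are incubated 16 hr at 37 °C, 5% CO2; ONE-Glo added, 30 min room temperature, then luminescence read.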
FLuc counter – firefly luciferase modulation, counter-screen for miR-21 project | P08659 | 360,000 compounds, 6.9% hits | Potency, µM (doses to about 57.5 µM), without a hit: at the highest dose activity change, negative = inhibition, actives largely listed as inhibitors | purified FLuc, Km substrates, luminescence inhibition | AID 588342;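 further: plate controls were vehicle for no effect and reference inhibitor for full effect; nearly all actives have a fitted effect of over 55% in size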
Target sequence (P08659 whole entry, looked up): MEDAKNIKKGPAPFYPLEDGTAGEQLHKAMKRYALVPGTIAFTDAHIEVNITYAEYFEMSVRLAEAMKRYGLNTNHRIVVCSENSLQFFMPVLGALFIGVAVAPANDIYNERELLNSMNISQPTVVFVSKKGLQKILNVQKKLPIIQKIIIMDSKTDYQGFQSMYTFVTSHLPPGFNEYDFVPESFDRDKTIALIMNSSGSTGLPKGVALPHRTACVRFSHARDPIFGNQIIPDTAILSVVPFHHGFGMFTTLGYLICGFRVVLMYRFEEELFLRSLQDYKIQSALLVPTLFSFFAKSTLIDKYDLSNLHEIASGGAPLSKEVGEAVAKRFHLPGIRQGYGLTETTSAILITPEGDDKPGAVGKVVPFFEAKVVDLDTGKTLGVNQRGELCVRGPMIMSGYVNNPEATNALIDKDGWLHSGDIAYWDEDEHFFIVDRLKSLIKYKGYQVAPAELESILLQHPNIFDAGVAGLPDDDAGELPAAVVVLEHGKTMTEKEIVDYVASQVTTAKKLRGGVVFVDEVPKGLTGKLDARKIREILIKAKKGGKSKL
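Biochemical qHTS of compounds, final roughly 60 µM downward over six points, against 10 nM purified firefly luciferase using Km concentrations of substrates (10 uM D-luciferin, 10 uM ATP) in Tris acetate pH 7.5 buffer; luminescence output.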
NPC1 prom act – activators of NPC1 promoter; Huh7 NPC1 promoter luciferase reporter, 24 h; Potency, µM (highest dose often 9.22 µM), inactives show at the highest dose activation, usual class: activators; 320,000 compounds, 2.4% hits; further: % of control where 0% means no effect; nearly all actives have a fitted effect of over 60% in size
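Luciferase expression driven by the NPC1 promoter was measured in stably transfected Huh7 cells after a 24 h compound incubation, using a luciferase reagent and a luminescence read.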
Rab9 prom act – activators of Rab9 promoter; Huh7 Rab9 promoter-luciferase reporter, luminescence, 24 h; Potency, µM (highest dose often 9.22 µM), for inactives: at the highest dose activation, negative = inhibition, most hits filed as activators; 320,000 compounds, 2.8% hits; further: % of control where 0% means no effect; nearly all actives have a fitted effect of over 60% in size
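Luciferase signal after 10 min detection reagent at ambient indicates Rab9 promoter upregulation; stably transfected Huh7 cells were treated 24 h with compound in DMSO at 37 °C, 5% CO2.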
ELG1 DNA repair – ELG1-dependent DNA repair inhibition. HEK293T ELG1-luciferase reporter, luminescence, 16 h; DNA damage induced by 5-fluorouridine. 330,000 compounds, 2.3% hits. Potency, µM (titrated, usually from 46.1 µM), for the others: top-dose activity change, negative = inhibition, most hits filed as inhibitors; further: on the % scale 0 is the no-effect control and ±100 the full control effect; nearly all actives have a fitted effect of over 55% in size
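5-Fluorouridine DNA damage + compound/DMSO, 2,000 cells/well, 16 h, 37 °C/5% CO2. ONE-Glo, 30 min RT, luminescence. Readout = decrease in reporter signal.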
Active calls of the source: *; ? = inconclusive; . = no result shown; [ ] = dose if it differs, or a comment. Shown are actives, neighbours in structure and some others; about 9.4% of the full set was active somewhere. The call rests on the fitted dose curve; in most records, active means well fitted curve in the direction sought with a large enough effect; inconclusive means small, poorly fitted or top-dose-only effect, or another doubt; inactive means no such curve, though single readings can be large; an effect the other way counts as inactive or inconclusive. Potency means the concentration at half of the fitted maximal effect.

SMILES	SMN2 splice up	ELG1 genotoxic	FLuc counter	NPC1 prom act	Rab9 prom act	ELG1 DNA repair
COc1c2c(c3c(c1CCC(=O)O)OC(C)(C)C=C3)OC(C)(C)C=C2	7%[9.22 µM]	.	.	.	.	.
COc1ccc(N=C2NN=C(c3ccc4c(c3)OCCO4)CS2)cc1	-12%	15%	?	0%	23%	14%
CC(=O)c1sc(NCc2ccc(C)cc2)nc1C	.	23µM*	15µM*	3.2µM*	2.8µM*	?
Cc1csc(NC(=O)/C=C/c2ccc3c(c2)OCO3)n1	13µM*	2.9µM*	0.95µM*	-1%	?	?
COc1ccc(C(=O)Nc2ccc(N3CCCC3)cc2)cc1	8%	?	7.6µM*	26%	?	?
Cc1ccc(OCC(=O)Nc2ccc(O)c(C(=O)O)c2)cc1C	-4%	2%	17µM*	1%	1%	18%
Cc1cccc(Cn2c(=O)c3c(nc4n3CCN4Cc3ccco3)n(C)c2=O)c1	-9%	-10%	-5%	-1%	0%	21µM*
CCCCC/C=C\C\C=C/C=C/C=C/[C@@H](SCC(N)C(=O)O)[C@@H](O)CCCC(=O)O (stereo not given in full)	11%	.	.	.	.	.
O=C(Cc1ccc(F)cc1)NCCc1csc2nc(-c3ccc(Cl)cc3)nn12	.	.	-7%	.	.	.
COc1ccc(O)c(/C=N/NC(=O)c2cccc(N3CCCC3=O)c2)c1	.	13%	11µM*	-39%	-8%	-25%
O=C(Nc1ccc(N2CCOCC2)cc1)c1cccc(S(=O)(=O)N2CCCCC2)c1	-38%	1%	-16%	-7%	-1%	16µM*
COc1ccccc1NS(=O)(=O)c1cccc(-n2c(O)c(C=Nc3ccccc3C(=O)O)c3ccccc3c2=O)c1	.	-12%	?	0%	-1%	?
CCC(Sc1nnc(C)n2c1cc1occc12)C(=O)Nc1ccccc1F (stereo not given)	.	.	-15%	.	.	.
Cc1occc1C(=O)Nc1ccc(Br)cc1F	19%	?	21µM*	?	3.2µM*	?
COc1ccc(CCNC(=O)c2nn(C)cc2Cl)cc1	11µM*	?	?	20%	19%	?
Cc1nc2nc(COc3ccccc3)[nH]n2c(=O)c1Cl	16%	2%	19µM*	7%	7%	1%
CCOC(=O)C1CCCN(C(=O)c2cc(Nc3ccc(OC)c(OC)c3)nc3ccccc23)C1 (stereo not given)	0%	-6%	11µM*	-1%	5%	?
NC(=O)C/C=C\CC(N)=O	-13%[9.22 µM]	.	.	.	.	.
C/C(=N\NC(=O)c1cccc(Br)c1)c1ccccn1	.	?	13µM*	6%	-22%	?
NC1=NCC2c3ccccc3Cc3ccccc3N12 (stereo not given)	.	.	.	7%[46.1 µM]	-2%[46.1 µM]	.
Cc1ccc(C(=O)NNC(=O)COc2ccc(Cl)cc2C)o1	.	2%	11µM*	-4%	-3%	?
COc1ccc(C(=O)CSc2nnc(-c3ccc(C)cc3)o2)cc1	1%	?	-1%	0%	-7%	0%
COc1ccc(NC(=O)CCCn2c(=O)c3cccn3c3ccccc32)c(OC)c1	.	.	0.85µM*	.	.	.
CCCCN(C)C(=O)Cn1cnc2sc(C)c(S(=O)(=O)N3CCC(C)CC3)c2c1=O	-5%	.	-2%	.	.	.
COc1cc(C)ccc1OCc1cc(C(=O)NCCN2CCOCC2)no1	.	?	11µM*	2.2µM*	4µM*	?
SMILES	SMN2 splice up	ELG1 genotoxic	FLuc counter	NPC1 prom act	Rab9 prom act	ELG1 DNA repair
COc1ccc(C(=O)NNc2ncnc3c2cnn3-c2ccccc2)cc1	.	.	-9%	.	.	.
COc1ccccc1CCNC(=O)CCCn1c(=O)c2cccn2c2cccnc21	15%	.	5%	.	.	.
O=C(Nc1ccc(Cl)cc1)N1CCOC12CCC1(CC2)OCCO1	8%	-1%	17µM*	3%	16%	-9%
O=C(NCc1ccccn1)c1cc(-c2ccccc2)nc2ccccc12	-5%	-2%	17µM*	-2%	1%	?
Cc1ccc(C)c(NC(=S)c2ccccn2)c1	17%	15%	17µM*	21%	23%	?
CCN(c1ccccc1)S(=O)(=O)c1nnc(NC(=O)c2cccs2)s1	.	.	0.34µM*	.	.	.
COc1ccc(OC)c(-c2cc(C(=O)Nc3cccc(Cl)c3C)no2)c1	-4%	.	0%	.	.	.
COc1ccc2c(c1)C(=O)[C@H](OC(=O)NCc1ccc3c(c1)OCO3)[C@@H](c1ccc(OC)c(Br)c1)O2	-6%	.	.	.	.	.
O=C(CN1C(=O)c2ccccc2S1(=O)=O)c1ccc(O)c(O)c1	.	7%	-3%	18%	?	?
COc1ccc(C)cc1NC(=O)c1ccc2c(c1)N(Cc1cccc(Cl)c1)C(=O)c1ccccc1S2=O (stereo not given)	.	.	-3%	.	.	.
CC1=NN(c2ccc(Cl)c(C(=O)O)c2)C(=O)/C1=C\c1ccc(-c2ccc(C(=O)O)cc2)o1	26%	1%	27µM*	0%	5%	?
O=C(/C=C/c1ccccc1Cl)Nc1cccc(S(=O)(=O)NC2=NCCCCC2)c1	14µM*	5%	1.2µM*	?	?	21%
N#C/C(=C/c1ccncc1)c1nc2ccccc2s1	2%	4%	?	-1%	-7%	5%
Cc1ccc(Oc2coc3cc(OCC(=O)NC4CCCCC4)ccc3c2=O)cc1	-9%	.	-4%	.	.	.
COc1cccc(C(=O)/C=C/Nc2cccc(O)c2)c1	-6%	2.3µM*	0.21µM*	?	?	?
CC(=O)CC(=O)NC(=NC1CCCCC1)Nc1nc(C)cc(C)n1	-1%	0%	-1%	0%	-1%	10µM*
C=C1C[C@@]23C[C@]1(O)CC[C@@H]2[C@]12C=C[C@@H](O)[C@](C)(C(=O)O1)[C@H]2[C@H]3C(=O)O	-7%[20.6 µM]	.	.	.	.	.
CC(C)(C)c1ccc(C(=O)NCC(=O)OCC(=O)Nc2nc(-c3ccc(F)cc3)cs2)cc1	17%	8%	13µM*	16%	18%	?
COc1ccc(N(CC(=O)Nc2cc(C)ccc2C)S(=O)(=O)c2ccc(OC)c(OC)c2)cc1	-6%	.	-10%	.	.	.
OCc1cc(Br)ccc1OCc1nc2ccccc2s1	.	?	5.4µM*	3.2µM*	2.8µM*	?
COCCn1c(C)cc(C(=O)COC(=O)c2ccc(Cl)c(S(N)(=O)=O)c2)c1C	.	0.58µM*	0.76µM*	0.5µM*	0.5µM*	?
Cc1nn2c(=O)cc(COC(=O)c3ccc(NC(=O)COc4ccc(C)c(C)c4)cc3)nc2s1	.	.	0%	.	.	.
